Experimental data reported in PubChem BioAssay AID504660 (National Center for Advancing Translational Sciences (NCATS), 2011).
Hit rate of the full screen: of about 360,000 compounds, about 3,700 (1%) were called active. Cut-off read from the data, not from the text of the source: active = activation above about 30%; inactive = the rest. The list comes from a sample in which actives are over-represented; it also holds similar structures and randomly drawn compounds.

Target: D(1A) dopamine receptor (Homo sapiens) (UniProt P21728)
Assay: Allosteric Agonists of the Human D1 Dopamine Receptor: qHTS; note: 0% is about no effect
Details: HEK293 T-REx D1 cells, calcium flux, agonist mode; at 2 µM; stronger effect = higher value
From the text: NIH Chemical Genomics Center [NCGC] NIH Molecular Libraries Probe Centers Network [MLPCN] MLPCN Grant: NS064831-01 Assay Submitter (PI): David Sibley Dopamine receptors (DARs) are involved in the etiology and/or therapy of a number of neuropsychiatric and endocrine disorders. For instance, all receptor-based antiparkinsonian drugs work via stimulating the D1 DAR subtype whereas all FDA-approved antipsychotic agents are antagonists of this receptor. […] There are three different types of allosteric modulators that we are seeking, two of which will stimulate or augment receptor signaling, allosteric agonists and potentiators, while the third, allosteric antagonists, will attenuate receptor signaling. The present primary screening assay measures compound agonism by tracking calcium flux in a […], inducible Hek293 Trex D1 cell line.
Freshly passaged cells are plated in 1536 well black, clear bottom plates at a density of 4000 cells/well in 3 ul of complete media containing 1x tetracycline inducer. After an overnight incubation at […] in 5% CO2, cells are loaded with 2 ul of the no wash Calcium Assay Kit (ABD Bioquest) and incubated at room temperature for 30 to 90 minutes. Agonist read: A 10 cycle (1 second/cycle) baseline measurement is taken and then the FDSS online 1536 pintool delivers 23 nl of compound library (as well as dopamine controls) to the plate. The plate is measured for kinetically at 1 cycle/sec for 180 seconds and is considered to be the agonist portion of the assay (eg, compounds which activate a positive calcium response during this portion are flagged as potential agonists). Following the 180 second read, 1 ul of either an EC20 (positive modulation assay) or EC80 (negative modulation assay) is delivered by an onboard pipette head. Measurements are taken kinetically for an additional 180 seconds.

Sequence of D(1A) dopamine receptor (Homo sapiens) (P21728 whole entry, looked up): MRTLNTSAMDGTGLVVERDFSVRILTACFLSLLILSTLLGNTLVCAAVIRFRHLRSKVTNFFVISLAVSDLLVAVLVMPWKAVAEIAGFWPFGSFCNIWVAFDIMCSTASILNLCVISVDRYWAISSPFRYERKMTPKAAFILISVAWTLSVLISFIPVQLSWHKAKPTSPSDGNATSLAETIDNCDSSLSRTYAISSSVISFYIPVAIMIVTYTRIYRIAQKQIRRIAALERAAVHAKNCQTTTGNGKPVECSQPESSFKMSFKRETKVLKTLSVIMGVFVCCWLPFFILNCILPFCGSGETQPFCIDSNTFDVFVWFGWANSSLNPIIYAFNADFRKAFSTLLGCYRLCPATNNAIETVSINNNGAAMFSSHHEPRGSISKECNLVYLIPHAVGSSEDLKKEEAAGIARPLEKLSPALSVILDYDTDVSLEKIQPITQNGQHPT

Row | SMILES | activation
1 | CCOC(=O)C1CCN(C(=O)CSc2c3c(nc4ccc(Cl)cc24)CCCC3)CC1 | 3.05% (inactive)
2 | S=C(Nc1ccc(Br)cc1)NC1CCN(Cc2ccccc2)CC1 | 39.5% (active)
3 | COc1ccc(CNc2nc(-c3ccc(Cl)cc3)cc(C(F)(F)F)n2)cc1 | 41.5% (active)
4 | CCOc1ccc(CNC(=O)c2cc(=O)[nH]c3ccc(S(=O)(=O)N4CCCCC4)cc23)cc1 | -3.81% (inactive)
5 | COc1ccc(NC(=O)Nc2cccc(-c3noc(C)n3)c2)cc1 | -0.581% (inactive)
6 | Cc1cc(C)cc(NS(=O)(=O)c2cc3c(cc2C)NC(=O)CO3)c1 | 3.6% (inactive)
7 | COC(=O)c1ccccc1NC(=O)c1ccc(C#N)cc1 | 1.68% (inactive)
8 | CCOc1ccc(C(O)Cn2c(=N)n(CCN3CCCCC3)c3ccccc32)cc1 (stereo unspecified) | 0.859% (inactive)
9 | COc1ccc(C(=O)NC(=O)CSc2nnc(-c3ccco3)n2-c2ccccc2)cc1 | 1% (inactive)
10 | CCC(C(=O)Nc1cccc(-c2nc3cccnc3s2)c1C)c1ccccc1 (stereo unspecified) | 6.2% (inactive)
11 | O=C(c1ccc(Br)cc1)N(Cc1cccs1)c1ccc(F)cc1 | 9.82% (inactive)
12 | CCN(C(=O)Cn1cc(S(=O)(=O)N2CCN(c3ccccc3F)CC2)c2ccccc2c1=O)c1ccc(C)c(C)c1 | 11.2% (inactive)
13 | COc1ccc(NC(C)=O)cc1NC(=O)CN1CCN(C2c3ccccc3-c3ccccc32)CC1 | 1.82% (inactive)
14 | CCOC(=O)C1CCN(Cc2ccc(-c3ccccc3)cc2)CC1 | 5.56% (inactive)
15 | CCN(CC)C(=O)CSc1nc2cc3c(cc2c(=O)n1CCCC(=O)NCc1ccc2c(c1)OCO2)OCO3 | 0.699% (inactive)
16 | O=[S+]([O-])(c1ccc(OC(F)(F)F)cc1)N1CCN([S+](=O)([O-])c2ccc3c(c2)OCCO3)CC1 | 4.97% (inactive)
17 | CN(C)CCCNC(=S)N1CCN(c2nc(-c3ccccc3)cs2)CC1 | 32.3% (active)
18 | Cc1cccc(C(CC(=O)NCC2(c3ccccc3)CCCC2)c2ccccc2)c1O (stereo unspecified) | 2.41% (inactive)
19 | CCOC(=O)/C(C#N)=C\c1c(C)cc(C)c(COC(C)=O)c1C | 0.226% (inactive)

Row | SMILES | activation
20 | CCOC(=O)C1CCCN(C(=O)Cn2ncc3c(C)n(Cc4ccc(F)cc4)c(C)c3c2=O)C1 (stereo unspecified) | 5.3% (inactive)
21 | COc1ccc(Cn2ccc3nc(C)c(C(=O)Nc4ccc(C)c(F)c4)cc3c2=O)cc1 | 2.43% (inactive)
22 | Cc1ccc(CNC(=O)CCNS(=O)(=O)c2ccc3c(c2)oc(=O)n3C)cc1 | 1.82% (inactive)
23 | COc1cc(/C=C2/SC(=S)N(Cc3ccccc3)C2=O)cc(OC)c1O | 61.8% (active)
24 | Cc1cc(OCC(=O)NCC2(N(C)C)CCCCC2)cc(C)c1Cl | 9.34% (inactive)
25 | Cc1ccc(-c2nn(CCC(=O)Nc3ccc(OC(F)(F)F)cc3)c(=O)c3ccccc23)cc1 | 1.41% (inactive)
26 | Cc1ccc2[nH]c3c(c2c1)CN(C(=O)CN1CCN(c2ccccc2)CC1)CC3 | 0.149% (inactive)
27 | COc1cc(OC)c(NC(=O)c2cc(S(=O)(=O)N3CCCC3)cn2C)cc1Cl | 0.318% (inactive)
28 | COc1cccc(NC(=O)C(=O)NCC(c2ccc3c(c2)OCO3)N2CCN(C)CC2)c1 (stereo unspecified) | 5.73% (inactive)
29 | Cc1cc(C(=O)NC2CCN(Cc3ccccc3)CC2)n[nH]1 | 1.69% (inactive)
30 | O=C(Cc1ccc(Cl)cc1)NC(=S)Nc1ccccc1O | 35.4% (active)
31 | Cc1ccc(O)c(NC(=O)CCS(=O)(=O)c2nc(-c3ccc4c(c3)OCO4)cc(C(F)(F)F)n2)c1 | 5.29% (inactive)
32 | CCc1ccc(CNCc2c(C(=O)O)n(Cc3ccc(F)cc3Cl)c3cc(OC)ccc23)cc1 | 0.499% (inactive)
33 | CCc1nnc(SCC(=O)Nc2cc(OC)ccc2OC)nc1CC | 0.834% (inactive)
34 | CSCCC(NC(=O)COc1ccccc1)C(=O)OCCOc1ccc(Br)cc1 (stereo unspecified) | 30.8% (active)
35 | CCOC(=O)C1CCN(c2ncnc3c2c(-c2ccccc2)cn3-c2cccc(C)c2)CC1 | -1.59% (inactive)
36 | COc1ccc(C(=O)Nc2onc3c2CCCC3)cc1 | -1.07% (inactive)
37 | O=C(c1cc(COc2ccc(F)cc2F)on1)N1CCOCC1 | 2.85% (inactive)
38 | O=C(COc1ccc(NC(=O)c2ccccc2[N+](=O)[O-])cc1)c1ccc(F)cc1 | 3.67% (inactive)

Row | SMILES | activation
39 | O=C(NC1CC1)C1=C[C@H](c2c[nH]c3ccccc23)C[C@H](OCc2ccc(CO)cc2)O1 | 7.93% (inactive)
40 | O=C(c1ccc(Cl)cc1)n1cnc2ccccc21 | 1.83% (inactive)
41 | Oc1ccc(-c2nc3ccc(Cl)cn3c2Nc2ccc3c(c2)OCO3)cc1 | 2.27% (inactive)
42 | Cc1ccc(Cl)cc1NC(=O)C(C)n1nnc2sc(-c3ccccc3)cc2c1=O (stereo unspecified) | -0.45% (inactive)
43 | CC(C)c1ccccc1OCC(O)CN(CC(O)COc1cccc2ccccc12)C(C)C (stereo unspecified) | 6.15% (inactive)
44 | O=C(Nc1cccc(-c2cccc(Cl)c2)c1)C1CCN(C2CCC2)CC1 | 33.2% (active)
45 | Cc1ccccc1Nc1c(-c2ccccc2)nc2ncccn12 | -0.718% (inactive)
46 | CCCC(=O)Nc1ccc2oc(-c3ccc(O)c(Br)c3)nc2c1 | 3.7% (inactive)
47 | COc1cc(CNCc2ccc(OC)c3ccccc23)cc(OC)c1OC | 36.9% (active)
48 | CC1CCCN(Cc2c(O)ccc3c(=O)c(Oc4ccc(C(C)(C)C)cc4)c(C(F)(F)F)oc23)C1 (stereo unspecified) | -1.8% (inactive)
49 | CC(=O)NC(=S)NNC(=O)c1ccc(Br)cc1 | 0.645% (inactive)
50 | CCOC(=O)c1ccc(CSc2nnc3cc(C)c4ccccc4n23)cc1 | 4.34% (inactive)
51 | COC(=O)CC1=NN(c2ccccc2)C(=O)C1 | 31.5% (active)
52 | O=C(CNC(=O)c1ccc(Cl)cc1Cl)OC(C(=O)Nc1cc(C(F)(F)F)ccc1Cl)c1ccccc1 (stereo unspecified) | 6.6% (inactive)
53 | COc1ccc(S(=O)(=O)NCCSc2nnnn2-c2ccccc2)cc1 | 2.54% (inactive)
54 | Cc1ccc(Cl)cc1N1CCN(C(=O)c2cccc3c(=O)c(C)c(-c4ccccc4)oc23)CC1 | 34.3% (active)
55 | O=C(Nc1ccccc1)N1CCC(C(=O)N2CCN(Cc3ccccc3)CC2)CC1 | 0.0463% (inactive)
56 | O=C(Nc1ccccc1)N1CCN(C2c3ccccc3-c3ccccc32)CC1 | 35.4% (active)
